Test [1] concerns the target Leukocyte tyrosine kinase receptor (Homo sapiens) (UniProt P29376). To be noted: at 1 µM.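 Further: each value is the mean inhibition of LTK.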
The target of test [2] is Tyrosine-protein kinase Lyn (Homo sapiens) (UniProt P07948). To be noted: at 0.1 µM.
Test [3] has the same target. To be noted: at 1 µM.
Test [4] shares this target. To be noted: at 0.1 µM. This is another data set of the same source.
Test [5] has the same target. To be noted: at 1 µM. This is another data set of the same source.
Test [6] deals with T1, Tyrosine-protein kinase Mer (Homo sapiens) (UniProt Q12866).
T1 sequence (whole entry): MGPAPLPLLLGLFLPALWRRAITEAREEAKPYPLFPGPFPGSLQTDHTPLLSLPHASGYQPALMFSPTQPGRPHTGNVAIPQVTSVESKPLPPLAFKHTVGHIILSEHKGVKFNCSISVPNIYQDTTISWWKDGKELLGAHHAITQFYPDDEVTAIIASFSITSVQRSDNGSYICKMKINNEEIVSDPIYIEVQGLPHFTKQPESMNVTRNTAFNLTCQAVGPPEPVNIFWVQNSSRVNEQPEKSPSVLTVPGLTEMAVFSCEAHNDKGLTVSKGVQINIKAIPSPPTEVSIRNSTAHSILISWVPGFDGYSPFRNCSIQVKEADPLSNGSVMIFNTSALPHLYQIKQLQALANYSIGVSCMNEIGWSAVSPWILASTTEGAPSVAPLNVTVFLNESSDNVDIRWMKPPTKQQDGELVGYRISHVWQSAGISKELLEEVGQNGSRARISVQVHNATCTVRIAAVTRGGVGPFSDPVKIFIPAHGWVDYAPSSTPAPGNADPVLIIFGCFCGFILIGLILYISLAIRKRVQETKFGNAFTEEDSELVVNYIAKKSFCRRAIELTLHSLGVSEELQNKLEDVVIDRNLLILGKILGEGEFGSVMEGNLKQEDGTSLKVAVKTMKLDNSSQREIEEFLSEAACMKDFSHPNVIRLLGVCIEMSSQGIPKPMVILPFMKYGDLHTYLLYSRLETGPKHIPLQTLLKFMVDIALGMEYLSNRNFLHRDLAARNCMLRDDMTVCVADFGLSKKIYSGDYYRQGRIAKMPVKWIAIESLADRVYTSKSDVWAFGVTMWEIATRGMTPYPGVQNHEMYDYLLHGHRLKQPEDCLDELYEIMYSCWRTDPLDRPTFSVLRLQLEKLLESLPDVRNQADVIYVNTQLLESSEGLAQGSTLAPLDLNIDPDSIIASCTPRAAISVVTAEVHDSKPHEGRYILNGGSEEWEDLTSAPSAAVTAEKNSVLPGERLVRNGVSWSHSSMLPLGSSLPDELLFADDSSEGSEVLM
To be noted: at 0.1 µM.

Test [7] concerns the target T1, Tyrosine-protein kinase Mer (Homo sapiens). To be noted: at 1 µM.
In test [8] the target is Hepatocyte growth factor receptor (Homo sapiens) (UniProt P08581). To be noted: at 0.1 µM.
Test [9] has the same target. The settings on record: at 1 µM.
Test [10] concerns the target T2, Muscle, skeletal receptor tyrosine-protein kinase (Homo sapiens) (UniProt O15146).
T2 sequence (whole entry): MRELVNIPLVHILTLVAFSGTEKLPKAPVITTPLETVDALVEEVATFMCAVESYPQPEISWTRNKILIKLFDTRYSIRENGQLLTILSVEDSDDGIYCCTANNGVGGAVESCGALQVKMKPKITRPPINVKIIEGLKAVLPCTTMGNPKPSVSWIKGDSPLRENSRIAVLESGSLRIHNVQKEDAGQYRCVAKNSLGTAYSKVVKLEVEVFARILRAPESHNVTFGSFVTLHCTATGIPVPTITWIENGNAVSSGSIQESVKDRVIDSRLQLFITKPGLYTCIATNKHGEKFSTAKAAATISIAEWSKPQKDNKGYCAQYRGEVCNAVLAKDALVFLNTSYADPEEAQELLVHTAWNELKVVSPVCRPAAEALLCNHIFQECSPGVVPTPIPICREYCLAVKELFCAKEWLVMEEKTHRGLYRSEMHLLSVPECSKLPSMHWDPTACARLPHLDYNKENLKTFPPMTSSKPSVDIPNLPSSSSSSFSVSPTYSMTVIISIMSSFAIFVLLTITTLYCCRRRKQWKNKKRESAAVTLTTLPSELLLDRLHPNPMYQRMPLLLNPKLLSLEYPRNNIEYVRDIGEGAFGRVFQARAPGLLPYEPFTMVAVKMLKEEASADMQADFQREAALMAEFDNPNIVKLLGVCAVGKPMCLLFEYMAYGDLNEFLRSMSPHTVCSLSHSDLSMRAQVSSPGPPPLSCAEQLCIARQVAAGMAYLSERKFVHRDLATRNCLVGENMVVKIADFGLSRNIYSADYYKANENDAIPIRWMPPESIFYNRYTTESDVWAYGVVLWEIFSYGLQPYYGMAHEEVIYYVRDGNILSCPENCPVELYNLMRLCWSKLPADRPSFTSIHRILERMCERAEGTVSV
The settings on record: at 0.1 µM.

Test [11] deals with T2, Muscle, skeletal receptor tyrosine-protein kinase (Homo sapiens). To be noted: at 1 µM.
Test [12] deals with Platelet-derived growth factor receptor alpha (Homo sapiens) (UniProt P16234). The settings on record: at 0.1 µM.
Test [13] has the same target. To be noted: at 1 µM.
Test [14] relates to Platelet-derived growth factor receptor alpha (Homo sapiens), P16234 [D842V]. The settings on record: at 0.1 µM.
For test [15] the test system is unchanged. The settings on record: at 1 µM.
Test [16] deals with Platelet-derived growth factor receptor alpha (Homo sapiens), P16234 [T674I]. The settings on record: at 0.1 µM.
Test [17] shares this test system. To be noted: at 1 µM.
Test [18] has as its system Platelet-derived growth factor receptor alpha (Homo sapiens), P16234 [V561D]. To be noted: at 0.1 µM.
Test [19] shares this test system. To be noted: at 1 µM.
Test [20] deals with Platelet-derived growth factor receptor beta (Homo sapiens) (UniProt P09619). The settings on record: at 0.1 µM.

Chain of Hepatocyte growth factor receptor (Homo sapiens) (P08581 whole entry): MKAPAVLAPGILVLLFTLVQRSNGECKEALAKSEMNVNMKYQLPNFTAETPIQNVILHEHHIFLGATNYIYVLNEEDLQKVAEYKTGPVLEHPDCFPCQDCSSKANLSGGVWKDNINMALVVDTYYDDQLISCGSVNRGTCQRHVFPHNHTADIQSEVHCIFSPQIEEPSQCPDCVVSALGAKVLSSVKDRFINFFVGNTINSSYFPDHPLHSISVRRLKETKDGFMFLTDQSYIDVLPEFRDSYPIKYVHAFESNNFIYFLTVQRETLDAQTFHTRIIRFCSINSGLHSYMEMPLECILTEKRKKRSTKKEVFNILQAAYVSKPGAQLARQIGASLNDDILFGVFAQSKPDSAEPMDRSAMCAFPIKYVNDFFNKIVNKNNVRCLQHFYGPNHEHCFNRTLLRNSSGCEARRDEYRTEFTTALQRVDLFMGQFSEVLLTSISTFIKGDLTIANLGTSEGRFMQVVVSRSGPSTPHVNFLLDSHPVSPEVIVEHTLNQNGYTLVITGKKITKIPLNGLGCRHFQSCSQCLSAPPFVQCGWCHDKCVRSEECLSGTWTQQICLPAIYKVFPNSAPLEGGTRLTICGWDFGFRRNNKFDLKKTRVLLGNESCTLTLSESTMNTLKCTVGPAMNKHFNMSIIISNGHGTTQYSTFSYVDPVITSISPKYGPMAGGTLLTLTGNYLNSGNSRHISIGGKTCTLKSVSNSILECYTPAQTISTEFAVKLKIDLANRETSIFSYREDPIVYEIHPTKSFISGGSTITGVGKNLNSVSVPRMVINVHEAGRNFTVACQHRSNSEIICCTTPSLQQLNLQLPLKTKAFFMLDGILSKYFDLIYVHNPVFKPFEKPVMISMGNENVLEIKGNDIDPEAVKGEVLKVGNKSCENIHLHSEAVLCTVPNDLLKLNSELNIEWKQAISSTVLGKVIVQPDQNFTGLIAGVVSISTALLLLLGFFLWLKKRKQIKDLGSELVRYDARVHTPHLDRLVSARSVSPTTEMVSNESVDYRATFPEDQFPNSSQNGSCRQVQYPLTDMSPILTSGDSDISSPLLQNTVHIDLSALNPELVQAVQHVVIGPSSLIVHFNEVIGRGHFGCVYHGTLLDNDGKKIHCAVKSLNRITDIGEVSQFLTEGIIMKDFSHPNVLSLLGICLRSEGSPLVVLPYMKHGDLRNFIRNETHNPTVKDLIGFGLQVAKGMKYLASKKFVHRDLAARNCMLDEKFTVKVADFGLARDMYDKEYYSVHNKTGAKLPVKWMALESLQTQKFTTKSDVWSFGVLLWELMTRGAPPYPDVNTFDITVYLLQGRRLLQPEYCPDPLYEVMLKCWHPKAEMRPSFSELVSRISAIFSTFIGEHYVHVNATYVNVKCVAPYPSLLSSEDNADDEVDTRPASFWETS
Chain of Platelet-derived growth factor receptor alpha (Homo sapiens), P16234 [T674I] (P16234 whole entry T674I): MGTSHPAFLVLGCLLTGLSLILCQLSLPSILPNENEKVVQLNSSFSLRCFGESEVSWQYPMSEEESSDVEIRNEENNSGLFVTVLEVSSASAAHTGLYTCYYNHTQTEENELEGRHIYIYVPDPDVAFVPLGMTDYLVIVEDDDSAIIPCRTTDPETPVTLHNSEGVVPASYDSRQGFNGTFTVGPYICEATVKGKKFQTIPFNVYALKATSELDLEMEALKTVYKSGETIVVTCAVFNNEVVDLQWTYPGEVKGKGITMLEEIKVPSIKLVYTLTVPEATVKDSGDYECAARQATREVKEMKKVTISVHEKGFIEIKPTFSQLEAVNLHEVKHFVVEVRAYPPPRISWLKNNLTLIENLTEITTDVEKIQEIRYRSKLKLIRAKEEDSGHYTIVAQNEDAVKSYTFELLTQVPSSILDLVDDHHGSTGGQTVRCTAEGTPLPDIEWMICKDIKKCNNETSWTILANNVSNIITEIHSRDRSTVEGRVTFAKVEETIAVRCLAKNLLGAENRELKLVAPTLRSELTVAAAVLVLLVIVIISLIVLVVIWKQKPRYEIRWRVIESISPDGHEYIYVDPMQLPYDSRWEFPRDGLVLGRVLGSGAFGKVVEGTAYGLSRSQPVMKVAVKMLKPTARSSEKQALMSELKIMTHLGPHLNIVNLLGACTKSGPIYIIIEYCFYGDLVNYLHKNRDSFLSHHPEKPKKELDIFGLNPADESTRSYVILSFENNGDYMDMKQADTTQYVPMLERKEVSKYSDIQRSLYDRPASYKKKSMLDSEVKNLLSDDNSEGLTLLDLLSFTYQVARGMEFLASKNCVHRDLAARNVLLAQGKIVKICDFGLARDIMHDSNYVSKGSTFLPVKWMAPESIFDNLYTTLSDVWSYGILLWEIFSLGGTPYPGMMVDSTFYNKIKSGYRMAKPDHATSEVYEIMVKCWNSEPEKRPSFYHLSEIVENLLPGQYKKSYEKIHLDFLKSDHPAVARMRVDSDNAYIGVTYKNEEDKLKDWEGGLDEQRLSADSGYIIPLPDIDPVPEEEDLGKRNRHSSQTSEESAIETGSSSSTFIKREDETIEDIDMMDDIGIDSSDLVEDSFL
Chain of Leukocyte tyrosine kinase receptor (Homo sapiens) (P29376 whole entry): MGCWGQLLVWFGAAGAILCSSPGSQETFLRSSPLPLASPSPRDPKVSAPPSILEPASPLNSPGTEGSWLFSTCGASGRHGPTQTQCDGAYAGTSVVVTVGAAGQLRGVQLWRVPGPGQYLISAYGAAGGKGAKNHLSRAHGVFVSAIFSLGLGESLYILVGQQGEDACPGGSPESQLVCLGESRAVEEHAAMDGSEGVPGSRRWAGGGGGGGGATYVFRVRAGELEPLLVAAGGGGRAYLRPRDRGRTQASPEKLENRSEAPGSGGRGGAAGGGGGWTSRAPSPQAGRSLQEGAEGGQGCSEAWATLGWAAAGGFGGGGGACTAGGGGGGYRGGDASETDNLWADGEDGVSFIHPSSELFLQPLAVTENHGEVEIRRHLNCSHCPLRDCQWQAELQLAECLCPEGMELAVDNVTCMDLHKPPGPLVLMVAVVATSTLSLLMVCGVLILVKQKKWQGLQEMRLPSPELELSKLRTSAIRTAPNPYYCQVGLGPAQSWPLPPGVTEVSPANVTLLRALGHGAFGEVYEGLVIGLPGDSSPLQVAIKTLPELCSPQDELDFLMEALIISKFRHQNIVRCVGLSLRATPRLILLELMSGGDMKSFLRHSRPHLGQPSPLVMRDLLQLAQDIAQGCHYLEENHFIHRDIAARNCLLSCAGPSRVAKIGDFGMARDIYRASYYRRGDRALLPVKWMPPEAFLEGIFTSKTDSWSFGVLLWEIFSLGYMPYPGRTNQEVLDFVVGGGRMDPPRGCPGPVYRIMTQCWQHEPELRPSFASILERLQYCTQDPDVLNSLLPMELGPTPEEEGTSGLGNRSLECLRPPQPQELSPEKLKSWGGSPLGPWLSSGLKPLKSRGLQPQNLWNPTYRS
Chain of Tyrosine-protein kinase Lyn (Homo sapiens) (P07948 2-512 limits assumed): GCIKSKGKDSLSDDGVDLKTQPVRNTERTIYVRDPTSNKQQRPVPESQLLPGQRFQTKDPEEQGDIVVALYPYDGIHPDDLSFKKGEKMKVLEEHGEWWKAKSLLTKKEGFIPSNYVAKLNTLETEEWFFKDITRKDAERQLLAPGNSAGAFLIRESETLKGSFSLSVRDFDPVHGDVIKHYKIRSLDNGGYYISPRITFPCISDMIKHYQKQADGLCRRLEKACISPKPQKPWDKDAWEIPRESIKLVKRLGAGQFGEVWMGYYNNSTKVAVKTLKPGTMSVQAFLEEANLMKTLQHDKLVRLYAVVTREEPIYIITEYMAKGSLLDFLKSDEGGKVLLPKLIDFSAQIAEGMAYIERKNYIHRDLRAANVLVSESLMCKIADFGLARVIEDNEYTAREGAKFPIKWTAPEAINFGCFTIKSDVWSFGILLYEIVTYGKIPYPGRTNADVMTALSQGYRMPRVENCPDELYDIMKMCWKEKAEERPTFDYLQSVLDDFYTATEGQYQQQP
Chain of Platelet-derived growth factor receptor alpha (Homo sapiens) (P16234 whole entry): as the sequence (P16234 whole entry T674I) above, with I674T counted along it

`Cc1ccc2c(-c3ccnc(Nc4ccc5c(c4)OCCO5)n3)c(-c3ccc(C(F)(F)F)cc3)nn2n1`: the inhibition is 1.95% in [1]; 2.2% in [2]; 6.17% in test [3]; 1.57% in [4]; 4.82% in test [5]; -0.17% in test [6]. The inhibition in test [7] was 0.27%; in test [8], 6.93%; in test [9] it was 1.74%; in test [10] it was -0.62%; in [11] it was -5.36%; in [12], 3.02%. The inhibition in test [13] came to 9.11%; in test [14] it was 2.16%; in [15] it was 3.64%; in [16], 2.93%; in [17], 2.96%; in test [18], 1.97%. Besides, the inhibition turned out to be 4.53% in test [19] and 2.08% in test [20].

Take `COC(=O)c1cncc(/C=C/c2c(C)cc(O)cc2C)c1`: the inhibition in test [1] was 4.87%; in test [2], 12.3%; in test [3] it was 46.2%; in test [4], 7.81%; in test [5], 41.9%; in test [6] it was 0.09%. Also, the inhibition turned out to be 2.53% in [7]; 1.79% in [8]; 11.5% in test [9]; 2.48% in [10]; 3.88% in [11]; 14.8% in test [12]. For the same compound, the inhibition worked out at 42.8% in test [13]; 0.7% in test [14]; 7.7% in test [15]; 3.58% in [16]; 6.85% in [17]; 27% in test [18]. Further, the inhibition in test [19] was determined as 54.8%; in test [20] it was 9.77%.

With `CN(C)c1cc2c(Nc3ccc4c(cnn4Cc4ccccc4)c3)ncnc2cn1`, the inhibition in [1] is 3.01%; in test [2], 2.67%; in test [3] it was 13.5%; in [4] it was 2.82%; in test [5], 10.6%; in test [6], 6.16%. In addition, the inhibition in test [7] was 40.9%; in [8] it was 5.12%; in test [9], 0.45%; in test [10] it was 1.76%; in test [11], 1.56%; in test [12] it was 0%. The inhibition is 8.21% in [13]; 0.65% in test [14]; 4.51% in test [15]; 3.93% in test [16]; 8.69% in test [17]; 0.81% in [18]. Besides, the inhibition in test [19] was 6.19%; in test [20] it was -1%.

Consider `COc1cc2ncn(-c3cc(OCc4ccccc4S(C)(=O)=O)c(C#N)s3)c2cc1OC`, for which the inhibition came out at 7.89% in [1]; 20.4% in test [2]; 65.6% in [3]; 15.1% in test [4]; 60.9% in test [5]; 35.4% in test [6]. The inhibition in test [7] came to 77.1%; in test [8], 5.94%; in test [9], 15.6%; in test [10], 13.2%; in [11], 50.6%; in test [12] it was 59.9%. Further, the inhibition was 81.6% in test [13]; 47.5% in [14]; 88% in test [15]; 7.95% in [16]; 36.1% in test [17]; 47.3% in test [18]. The figures for the inhibition in test [19] and in test [20] were 87.8% and 45.3%, respectively.

With `NS(=O)(=O)c1ccc(NC=C2C(=O)Nc3ccc4ncsc4c32)cc1`, the inhibition in test [1] was found to be 17.3%; in test [2], 11.5%; in test [3] it was 47.1%; in test [4] it was 7.96%; in [5] it was 40.9%; in [6], 3.9%. In addition, the inhibition in test [7] worked out at 16.3%; in [8] it was 18.8%; in [9], 62.2%; in [10], 23.7%; in [11], 73%; in test [12], 69.8%. Besides, the inhibition was determined as 91.4% in test [13]; 75.9% in test [14]; 95% in test [15]; 29.3% in [16]; 90% in [17]; 68% in test [18]. The inhibition in test [19] worked out at 94.9%; in test [20] it was 73.2%.

Consider `N#Cc1cccc(Nc2nccc(-c3cnn4ncccc34)n2)c1`, for which the inhibition amounted to 12.7% in test [1]; 6.49% in test [2]; 31.5% in [3]; 4.82% in test [4]; 22.2% in test [5]; 7.85% in test [6]. Further, the inhibition was 46% in test [7]; 6.82% in [8]; 17.3% in test [9]; 5.72% in test [10]; 24.6% in test [11]; 16.3% in test [12]. The inhibition in test [13] stood at 52.5%; in [14], 10.5%; in [15], 48.8%; in [16], 15.7%; in [17] it was 60.5%; in [18], 23.3%. The inhibition was 59.9% in test [19] and 27.2% in [20].

The term inhibition denotes the change of the read-out against control, counted positive when it falls.
